From the supplement of paper PMC10849652
The full data set covers some 8,800 targets. This sample favours those with a hit. About 0.5% of all pairs of compound and target were hits.

Experiments:
Test in all cases: log2 fold change, soluble protein after heating vs DMSO (PISA); higher = thermal stabilisation; K562 lysate, 10 uM; active = over 0.2 and 3.5 SD of the protein, either way, in both replicates (recomputed)
[1] = compound: CCCS(=O)(=O)Nc1ccc(F)c(C(=O)c2c[nH]c3ncc(-c4ccc(Cl)cc4)cc23)c1F [vemurafenib]
Outline: (§1)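 Soluble protein was defined as the supernatant remaining after 21,000xg for 90 min, following pooling of heated aliquots and adjustment to 0.5% NP-40 at 4°C. Before that, crude K562 extract at 1 mg/mL protein in PBS pH 7.4 with 1 mM MgCl2 was treated with 10 μM compound for 30 min and heated for 3 min across 48°C-58°C. Quantification used TMTpro 16plex LC-MS/MS with channel sums equalised, and values are log-two fold changes in thermal stability relative to solvent controls from duplicates.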

[2] = compound: CCCS(=O)(=O)Nc1ccc(F)c(C(=O)c2c[nH]c3ncc(Cl)cc23)c1F
Outline: as §1

[3] = compound: CCN(CCCOc1ccc2c(Nc3cc(CC(=O)Nc4cccc(F)c4)[nH]n3)ncnc2c1)CCOP(=O)(O)O [barasertib]
Outline: as §1

[4] = compound: CC[C@@H]1C(=O)N(C)c2cnc(Nc3ccc(C(=O)NC4CCN(C)CC4)cc3OC)nc2N1C1CCCC1
Outline: as §1

[5] = compound: CC[C@@H]1C(=O)N(C)c2cnc(Nc3ccc(C(=O)N[C@H]4CC[C@H](N5CCN(CC6CC6)CC5)CC4)cc3OC)nc2N1C(C)C [volasertib]
Outline: as §1

[6] = compound: CCn1c(C(=O)N(C2CC2)C2CC2)cc2c3c(ncn3C)c(Nc3cc(C)n(C)n3)nc21
Outline: as §1

[7] = compound: CCn1cc(-c2ccnc3[nH]c(-c4cccc(CN(C)C)c4)cc23)c(-c2ccc(NC(=O)N(C)C)cc2)n1
Outline: as §1

[8] = compound: CN1CCC(CNc2ccc3ncc(-c4cccc(OC(F)(F)F)c4)n3n2)CC1
Outline: as §1

[9] = compound: CN1CCN(CCOc2cc(OC3CCOCC3)c3c(Nc4c(Cl)ccc5c4OCO5)ncnc3c2)CC1 [saracatinib]
Outline: as §1

[10] = compound: CN1CCN(c2nc(C3=C(c4c[nH]c5ccccc45)C(=O)NC3=O)c3ccccc3n2)CC1 [sotrastaurin]
Outline: as §1

Measured: log2 fold change

PCBP2 isoform 3 (UniProt Q15366)
inactive: [1] -0.059 | [2] -0.004 | [3] -0.006 | [4] -0.021 | [5] -0.003 | [6] 0.057 | [7] -0.022 | [8] -0.002 | [9] -0.017 | [10] -0.006

PFKFB2 (UniProt O60825)
inactive: [1] -0.011 | [2] 0.011 | [3] 0.008 | [4] 0.004 | [5] -0.025 | [6] 0.015 | [7] -0.021 | [8] -0.029 | [9] 0.012 | [10] 0.002

PDCD10 (UniProt Q9BUL8)
inactive: [1] -0.021 | [2] -0.002 | [3] 0.006 | [4] -0.012 | [5] 0.007 | [6] 0 | [8] 0.029 | [9] 0.016 | [10] 0.04
active: [7] -0.269

PHKG2 (UniProt P15735)
inactive: [1] -0.074 | [2] -0.055 | [3] 0.126 | [4] 0.074 | [5] 0.073 | [6] -0.007 | [7] -0.103 | [8] 0.045 | [9] 0.062 | [10] -0.054

PPP4R2 (UniProt Q9NY27)
inactive: [1] -0.033 | [2] 0.026 | [3] -0.041 | [4] 0.057 | [5] -0.014 | [6] -0.042 | [7] 0.21 | [8] 0.028 | [9] -0.007 | [10] 0.006

PRKRA (UniProt O75569)
Sequence of UniProt O75569 (O75569 whole entry, looked up): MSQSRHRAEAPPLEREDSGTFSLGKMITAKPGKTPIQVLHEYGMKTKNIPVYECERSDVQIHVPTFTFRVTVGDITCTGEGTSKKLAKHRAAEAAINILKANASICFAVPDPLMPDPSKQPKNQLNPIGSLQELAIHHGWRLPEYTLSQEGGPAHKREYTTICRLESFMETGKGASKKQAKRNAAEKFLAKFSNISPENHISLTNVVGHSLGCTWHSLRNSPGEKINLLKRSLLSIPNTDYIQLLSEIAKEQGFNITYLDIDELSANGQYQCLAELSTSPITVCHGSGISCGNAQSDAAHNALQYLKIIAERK
inactive: [1] -0.012 | [2] 0.031 | [3] -0.042 | [4] -0.082 | [5] -0.052 | [6] 0.041 | [7] 0 | [8] -0.016 | [9] 0.03 | [10] 0.009

PRPF38A (UniProt Q8NAV1)
inactive: [1] -0.021 | [2] -0.011 | [3] -0.037 | [4] -0.029 | [5] -0.031 | [6] -0.055 | [8] 0.046 | [9] 0.004 | [10] 0.191
active: [7] -0.465

PREP (UniProt P48147)
inactive: [1] 0.028 | [2] 0.011 | [3] -0.003 | [4] -0.025 | [5] -0.025 | [6] 0.023 | [7] 0.008 | [8] -0.013 | [9] 0.005 | [10] 0.001

PGPEP1 (UniProt Q9NXJ5)
Sequence of UniProt Q9NXJ5 (Q9NXJ5 whole entry, looked up): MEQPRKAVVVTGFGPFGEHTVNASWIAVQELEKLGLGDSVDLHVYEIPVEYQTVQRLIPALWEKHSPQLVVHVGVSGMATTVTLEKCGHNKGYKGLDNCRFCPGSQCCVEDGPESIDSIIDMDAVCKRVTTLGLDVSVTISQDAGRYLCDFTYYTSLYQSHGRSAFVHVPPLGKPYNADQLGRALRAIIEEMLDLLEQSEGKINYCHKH
inactive: [1] 0.021 | [2] 0.022 | [3] -0.036 | [4] -0.091 | [5] -0.027 | [6] 0.036 | [7] -0.096 | [8] 0.03 | [9] 0 | [10] -0.056

POLA1 (UniProt P09884)
Sequence of UniProt P09884 (P09884 whole entry, looked up): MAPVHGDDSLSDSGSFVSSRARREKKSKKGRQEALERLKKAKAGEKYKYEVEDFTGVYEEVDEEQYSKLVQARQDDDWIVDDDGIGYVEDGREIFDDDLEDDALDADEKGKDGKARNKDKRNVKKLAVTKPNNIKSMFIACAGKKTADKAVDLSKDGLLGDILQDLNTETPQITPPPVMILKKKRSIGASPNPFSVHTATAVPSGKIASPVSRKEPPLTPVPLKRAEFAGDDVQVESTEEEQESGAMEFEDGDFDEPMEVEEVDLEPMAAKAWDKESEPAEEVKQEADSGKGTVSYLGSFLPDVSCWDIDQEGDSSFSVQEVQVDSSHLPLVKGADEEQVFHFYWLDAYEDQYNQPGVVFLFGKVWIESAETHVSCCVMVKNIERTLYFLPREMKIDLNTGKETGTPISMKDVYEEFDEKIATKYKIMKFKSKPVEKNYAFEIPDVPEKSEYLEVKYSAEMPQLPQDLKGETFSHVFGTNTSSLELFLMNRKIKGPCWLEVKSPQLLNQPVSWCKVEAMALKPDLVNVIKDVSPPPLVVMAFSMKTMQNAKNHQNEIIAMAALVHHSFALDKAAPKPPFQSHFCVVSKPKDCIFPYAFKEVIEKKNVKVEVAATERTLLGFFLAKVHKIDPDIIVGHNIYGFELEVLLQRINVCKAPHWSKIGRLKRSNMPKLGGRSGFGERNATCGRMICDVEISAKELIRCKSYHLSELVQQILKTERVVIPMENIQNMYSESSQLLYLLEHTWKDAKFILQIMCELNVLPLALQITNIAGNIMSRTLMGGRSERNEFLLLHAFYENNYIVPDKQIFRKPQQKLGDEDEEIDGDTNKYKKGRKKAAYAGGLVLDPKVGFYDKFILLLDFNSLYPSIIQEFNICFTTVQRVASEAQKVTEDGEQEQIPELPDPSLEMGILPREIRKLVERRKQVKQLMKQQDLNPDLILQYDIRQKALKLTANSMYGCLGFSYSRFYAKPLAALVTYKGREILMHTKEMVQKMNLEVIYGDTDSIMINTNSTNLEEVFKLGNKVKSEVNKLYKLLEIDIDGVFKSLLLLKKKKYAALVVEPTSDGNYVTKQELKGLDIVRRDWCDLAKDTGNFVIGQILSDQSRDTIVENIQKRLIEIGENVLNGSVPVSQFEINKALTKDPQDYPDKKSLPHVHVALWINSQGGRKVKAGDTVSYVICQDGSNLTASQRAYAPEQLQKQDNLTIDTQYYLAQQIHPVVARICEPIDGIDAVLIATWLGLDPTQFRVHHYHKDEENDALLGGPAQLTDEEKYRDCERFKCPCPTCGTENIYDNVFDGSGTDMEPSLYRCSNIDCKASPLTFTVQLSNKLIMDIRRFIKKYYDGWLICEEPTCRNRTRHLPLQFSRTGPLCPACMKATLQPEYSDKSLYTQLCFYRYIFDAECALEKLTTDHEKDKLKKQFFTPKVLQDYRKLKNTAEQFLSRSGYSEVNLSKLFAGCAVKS
inactive: [1] 0.002 | [2] 0 | [3] 0.042 | [4] 0.021 | [5] -0.012 | [6] 0.03 | [7] -0.009 | [8] -0.016 | [9] -0.003 | [10] 0.004

POLR2G (UniProt P62487)
inactive: [1] -0.014 | [2] 0.02 | [3] -0.003 | [4] 0.03 | [5] 0.023 | [6] 0 | [7] 0.025 | [8] 0.05 | [9] 0.016 | [10] 0.011

PLEKHF1 (UniProt Q96S99)
inactive: [1] 0.019 | [2] -0.008 | [3] 0.004 | [4] -0.004 | [5] 0.002 | [6] 0.059 | [7] -0.062 | [8] 0.018 | [9] 0.007 | [10] -0.028

PIP4K2A (UniProt P48426)
Sequence of UniProt P48426 (P48426 whole entry, looked up): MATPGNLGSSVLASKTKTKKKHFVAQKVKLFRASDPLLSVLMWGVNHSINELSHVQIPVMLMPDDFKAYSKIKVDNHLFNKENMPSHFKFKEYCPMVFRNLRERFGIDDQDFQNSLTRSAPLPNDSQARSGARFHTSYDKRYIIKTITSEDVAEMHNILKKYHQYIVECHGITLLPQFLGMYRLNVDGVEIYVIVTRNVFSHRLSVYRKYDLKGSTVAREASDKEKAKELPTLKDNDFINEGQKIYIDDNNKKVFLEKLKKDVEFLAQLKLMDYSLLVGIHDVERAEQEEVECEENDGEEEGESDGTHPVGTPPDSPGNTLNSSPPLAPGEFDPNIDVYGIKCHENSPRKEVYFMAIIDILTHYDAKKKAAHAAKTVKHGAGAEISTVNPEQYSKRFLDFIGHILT
inactive: [1] 0 | [2] -0.009 | [3] -0.051 | [5] 0.087 | [6] 0.073 | [7] -0.035 | [8] 0.155 | [9] 0.036 | [10] 0.02
active: [4] 0.31

PTPN2 (UniProt P17706)
inactive: [1] 0.027 | [2] -0.017 | [3] 0.051 | [4] -0.028 | [5] 0 | [6] 0.005 | [7] -0.084 | [8] -0.031 | [9] -0.052 | [10] 0.011

PPM1H (UniProt Q9ULR3)
Sequence of UniProt Q9ULR3 (Q9ULR3 whole entry, looked up): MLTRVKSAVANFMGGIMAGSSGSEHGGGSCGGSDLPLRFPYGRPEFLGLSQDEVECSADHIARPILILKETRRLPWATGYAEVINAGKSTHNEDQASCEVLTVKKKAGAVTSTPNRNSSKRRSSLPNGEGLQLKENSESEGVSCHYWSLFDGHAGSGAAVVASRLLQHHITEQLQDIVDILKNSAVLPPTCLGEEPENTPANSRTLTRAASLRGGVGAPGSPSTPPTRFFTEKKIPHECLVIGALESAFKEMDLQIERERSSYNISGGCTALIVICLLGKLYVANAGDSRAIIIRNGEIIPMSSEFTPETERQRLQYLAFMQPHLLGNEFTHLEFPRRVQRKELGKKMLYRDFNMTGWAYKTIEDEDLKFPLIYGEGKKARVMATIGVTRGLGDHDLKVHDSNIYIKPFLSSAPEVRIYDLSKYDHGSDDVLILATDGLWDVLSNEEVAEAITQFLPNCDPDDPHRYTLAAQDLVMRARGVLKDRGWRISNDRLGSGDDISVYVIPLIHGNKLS
inactive: [1] 0.066 | [2] -0.001 | [3] 0 | [4] 0.103 | [5] 0.025 | [6] 0 | [7] -0.079 | [8] 0.041 | [9] -0.062 | [10] 0.022

PRKCSH (UniProt P14314)
inactive: [1] 0.01 | [2] -0.009 | [3] -0.009 | [4] 0.007 | [5] 0.04 | [6] 0.025 | [7] 0.007 | [8] -0.003 | [9] 0.011 | [10] 0.018

PDXDC1 (UniProt Q6P996)
inactive: [1] -0.005 | [2] -0.02 | [3] 0.008 | [4] 0.03 | [5] -0.059 | [6] -0.004 | [7] -0.031 | [8] -0.067 | [9] -0.005 | [10] 0.015

PDIA4 (UniProt P13667)
Sequence of UniProt P13667 (P13667 whole entry, looked up): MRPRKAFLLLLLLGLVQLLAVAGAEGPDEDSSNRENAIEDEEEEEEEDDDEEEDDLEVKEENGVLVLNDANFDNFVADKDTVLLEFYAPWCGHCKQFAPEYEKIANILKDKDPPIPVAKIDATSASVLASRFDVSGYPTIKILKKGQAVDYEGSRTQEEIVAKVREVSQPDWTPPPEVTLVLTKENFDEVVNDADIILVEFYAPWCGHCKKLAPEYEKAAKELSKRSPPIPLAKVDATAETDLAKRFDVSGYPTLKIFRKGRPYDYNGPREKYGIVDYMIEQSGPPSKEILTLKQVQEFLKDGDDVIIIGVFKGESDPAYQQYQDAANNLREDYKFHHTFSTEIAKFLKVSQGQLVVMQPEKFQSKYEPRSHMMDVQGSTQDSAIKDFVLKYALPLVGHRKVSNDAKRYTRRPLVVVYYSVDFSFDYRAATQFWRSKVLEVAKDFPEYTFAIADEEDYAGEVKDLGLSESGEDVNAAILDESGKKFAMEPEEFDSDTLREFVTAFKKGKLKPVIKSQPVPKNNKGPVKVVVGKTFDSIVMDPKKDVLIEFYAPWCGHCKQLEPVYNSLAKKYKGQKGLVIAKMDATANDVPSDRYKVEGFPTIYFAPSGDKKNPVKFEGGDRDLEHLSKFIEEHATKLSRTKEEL
inactive: [1] -0.007 | [2] -0.02 | [3] -0.028 | [4] 0.017 | [5] 0.012 | [6] -0.008 | [7] 0.036 | [8] -0.045 | [9] 0.012 | [10] 0

PPT2 isoform 3 (UniProt Q9UMR5)
inactive: [1] 0.007 | [2] 0.012 | [3] 0.028 | [4] 0.01 | [5] -0.023 | [6] -0.026 | [7] 0.007 | [8] 0.018 | [9] -0.011 | [10] 0.003

PTMA (UniProt P06454)
Sequence of UniProt P06454 (P06454 whole entry, looked up): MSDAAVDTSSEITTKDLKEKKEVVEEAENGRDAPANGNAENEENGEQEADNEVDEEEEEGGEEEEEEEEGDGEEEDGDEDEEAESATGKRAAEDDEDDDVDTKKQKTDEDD
inactive: [1] 0.022 | [2] -0.049 | [3] 0.018 | [4] 0.06 | [5] 0.004 | [6] -0.031 | [9] -0.061 | [10] 0.04
active: [7] 0.569 | [8] -0.337

PPP2R5C isoform 4 (UniProt Q13362)
Sequence of UniProt Q13362 (Q13362 whole entry, looked up): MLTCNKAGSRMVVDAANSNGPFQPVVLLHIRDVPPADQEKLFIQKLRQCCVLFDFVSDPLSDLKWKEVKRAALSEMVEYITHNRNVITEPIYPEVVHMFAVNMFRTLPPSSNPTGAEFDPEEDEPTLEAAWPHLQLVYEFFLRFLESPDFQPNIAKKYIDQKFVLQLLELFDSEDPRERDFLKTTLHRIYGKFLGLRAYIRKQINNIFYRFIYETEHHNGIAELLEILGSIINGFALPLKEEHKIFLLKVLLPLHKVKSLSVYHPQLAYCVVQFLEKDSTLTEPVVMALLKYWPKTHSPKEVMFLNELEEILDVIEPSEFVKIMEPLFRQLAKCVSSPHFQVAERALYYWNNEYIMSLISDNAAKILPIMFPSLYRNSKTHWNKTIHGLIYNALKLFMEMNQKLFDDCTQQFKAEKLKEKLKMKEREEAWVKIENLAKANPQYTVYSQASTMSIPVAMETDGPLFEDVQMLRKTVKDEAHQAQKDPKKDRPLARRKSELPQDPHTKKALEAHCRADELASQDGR
inactive: [1] 0.029 | [2] 0.02 | [3] -0.001 | [4] 0.018 | [5] -0.002 | [6] 0.022 | [7] -0.02 | [8] -0.038 | [9] 0.017 | [10] -0.036

PIP4K2C (UniProt Q8TBX8)
active: [4] 0.463
inactive: [1] 0.039 | [2] -0.028 | [3] -0.045 | [5] 0.206 | [6] 0.103 | [7] -0.114 | [8] 0.225 | [9] -0.01 | [10] -0.019

PIR (UniProt O00625)
Sequence of UniProt O00625 (O00625 whole entry, looked up): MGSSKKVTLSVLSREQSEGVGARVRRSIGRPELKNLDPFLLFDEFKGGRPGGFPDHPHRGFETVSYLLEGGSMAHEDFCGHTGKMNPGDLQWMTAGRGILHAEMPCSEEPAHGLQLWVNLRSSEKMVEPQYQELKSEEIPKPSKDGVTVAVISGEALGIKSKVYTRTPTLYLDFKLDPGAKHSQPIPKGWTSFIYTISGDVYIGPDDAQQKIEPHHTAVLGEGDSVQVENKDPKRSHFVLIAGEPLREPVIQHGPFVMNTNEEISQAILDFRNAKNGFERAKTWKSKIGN
inactive: [1] -0.023 | [2] 0.098 | [3] -0.005 | [4] 0.025 | [5] 0.019 | [6] -0.055 | [7] 0.205 | [8] -0.024 | [9] -0.006 | [10] -0.028

PPP2R5C isoform 5 (UniProt Q13362)
inactive: [1] -0.056 | [2] -0.013 | [3] -0.03 | [4] -0.063 | [5] 0.014 | [6] 0.058 | [7] 0.046 | [8] -0.08 | [9] 0 | [10] -0.011

PCBP2 (UniProt H3BRU6)
inactive: [1] 0.13 | [2] -0.031 | [3] -0.115 | [4] 0.085 | [5] 0.036 | [6] -0.082 | [7] -0.041 | [8] 0.047 | [9] 0.1 | [10] 0.179

PIK3R1 (UniProt P27986)
inactive: [1] 0.011 | [2] -0.01 | [3] -0.005 | [4] 0.172 | [5] 0.016 | [6] 0.023 | [7] -0.037 | [9] 0.025 | [10] 0.056
active: [8] 0.365

POLD1 (UniProt P28340)
inactive: [1] 0.01 | [2] 0.053 | [3] -0.011 | [4] -0.021 | [5] -0.005 | [6] 0.035 | [7] 0.028 | [8] -0.043 | [9] 0.01 | [10] 0.015

PRKACA (UniProt P17612)
inactive: [1] -0.036 | [2] -0.016 | [3] 0.006 | [4] 0.095 | [5] -0.043 | [6] -0.081 | [7] -0.418 | [8] 0.351 | [9] -0.075 | [10] 0.216

PUS1 (UniProt Q9Y606)
Sequence of UniProt Q9Y606 (Q9Y606 whole entry, looked up): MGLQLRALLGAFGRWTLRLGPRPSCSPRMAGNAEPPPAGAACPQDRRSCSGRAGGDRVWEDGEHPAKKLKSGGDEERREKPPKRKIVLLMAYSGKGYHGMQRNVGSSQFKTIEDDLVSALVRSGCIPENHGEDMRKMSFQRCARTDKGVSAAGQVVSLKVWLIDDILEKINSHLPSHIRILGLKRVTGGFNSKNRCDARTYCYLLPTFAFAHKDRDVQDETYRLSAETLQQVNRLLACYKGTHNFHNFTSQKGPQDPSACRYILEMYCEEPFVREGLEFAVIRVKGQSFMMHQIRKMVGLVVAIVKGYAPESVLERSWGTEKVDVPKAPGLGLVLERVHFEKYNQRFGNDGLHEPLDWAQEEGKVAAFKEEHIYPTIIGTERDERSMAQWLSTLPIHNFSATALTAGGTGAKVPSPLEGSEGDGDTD
inactive: [1] 0.026 | [2] 0.002 | [3] 0.055 | [4] -0.086 | [5] -0.077 | [6] 0.028 | [7] -0.058 | [8] -0.02 | [9] 0.035 | [10] -0.027

PES1 (UniProt O00541)
inactive: [1] 0.009 | [2] 0.023 | [3] -0.019 | [4] -0.074 | [5] -0.04 | [6] 0.017 | [7] -0.043 | [8] 0.052 | [9] 0.007 | [10] 0.028
